# Assay results reported in PubChem BioAssay (NCATS).
# Inconclusive results are not listed. Where a call stands in place of a potency, no number is given. Activity calls are given as the source filed them. The call rests on the fitted dose curve; in most records, active means well fitted cell-killing curve with a large enough effect; inconclusive means small, poorly fitted or top-dose-only effect; inactive means no such curve, though single readings can be large or run the other way.
# Test: qHTS of pediatric cancer cell lines to identify multiple opportunities for drug repurposing: Primary screen for SJ-GBM2 cells (AID 1347091)
# Conditions: SJ-GBM2 viability, CellTiter-Glo luminescence, 48 h; series mostly up to 46 µM
# Procedure, shortened: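 Eight- or eleven-point concentration series, 48 h treatment at 37 degrees C in growth media; readout CellTiter-Glo luminescence. Potency and efficacy were taken from the concentration-response curves.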
# Potency means the concentration at half of the fitted maximal effect.
Structure (SMILES),Potency,"activity change, negative = cytotoxic"
CCCCc1nc(Cl)c(CO)n1Cc1ccc(-c2ccccc2-c2nn[nH]n2)cc1,inactive,–
C[C@@H](CN(C)C)CN1c2ccccc2Sc2ccccc21,inactive,–
Cc1ccnc(NS(=O)(=O)c2ccc(N)cc2)n1,inactive,–
CC(O)C(=O)O (configuration not stated),inactive,–
Nc1ccc(/C=C/c2ccc(N)cc2S(=O)(=O)O)c(S(=O)(=O)O)c1,–,4.37% [at 0.597 µM] (inactive)
COc1ccc(C2C(=O)c3ccccc3C2=O)cc1,inactive,–
CCN(CC)C(=O)/C(C#N)=C/c1cc(O)c(O)c([N+](=O)[O-])c1,inactive,–
Cc1cc2c(cc1CC(=O)c1sccc1S(=O)(=O)Nc1onc(C)c1Cl)OCO2,inactive,–
CC(Cc1cccc(C(F)(F)F)c1)NCCOC(=O)c1ccccc1 (configuration not stated),inactive,–
CCN(CC)C(=O)N1CCN(C)CC1,inactive,–
NCCC(O)(P(=O)(O)O)P(=O)(O)O,inactive,–
CN1CCN(CCCN2c3ccccc3Sc3ccc(S(=O)(=O)N(C)C)cc32)CC1,18.8 µM (active),–
